What all share (assay): DAPPL (digital affinity profiling via proximity ligation, sequencing); 10 mM Tris-HCl pH 7.5, 50 mM NaCl, 1 mM DTT, 4% glycerol, room temperature, 30 min; GST-TFs on glutathione beads, 16-mer random dsDNA library, 0.1% formaldehyde crosslink after washing; high values mean tight binding
Common to all, as to conditions: protein: recombinant; tags: N-terminal GST; dsDNA, one strand shown

Experiment [1] addresses T1, ERF (Homo sapiens, UniProt P50548 1-548).
T1 sequence: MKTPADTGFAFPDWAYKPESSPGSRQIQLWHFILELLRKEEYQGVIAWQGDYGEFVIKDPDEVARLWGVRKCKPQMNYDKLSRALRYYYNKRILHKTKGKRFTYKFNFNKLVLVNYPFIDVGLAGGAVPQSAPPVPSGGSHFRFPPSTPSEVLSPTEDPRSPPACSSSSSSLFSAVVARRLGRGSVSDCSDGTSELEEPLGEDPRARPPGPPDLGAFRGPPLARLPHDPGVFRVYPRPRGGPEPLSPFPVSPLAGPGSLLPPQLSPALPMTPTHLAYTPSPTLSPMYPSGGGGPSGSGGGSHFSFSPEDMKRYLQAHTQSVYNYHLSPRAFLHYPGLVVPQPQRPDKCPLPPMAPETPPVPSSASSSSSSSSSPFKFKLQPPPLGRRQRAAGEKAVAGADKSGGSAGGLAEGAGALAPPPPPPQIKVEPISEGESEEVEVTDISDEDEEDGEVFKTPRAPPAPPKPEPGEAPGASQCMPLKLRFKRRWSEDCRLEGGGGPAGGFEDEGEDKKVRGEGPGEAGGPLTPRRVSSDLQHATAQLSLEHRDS
The essentials: (§1)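 Human transcription factors carrying a GST fusion were produced in yeast, bound to glutathione beads, tagged with DNA barcodes and pooled together with a tag-only sample. Each pool was held with 200 nmole of a random double-stranded 16-mer DNA library in Tris/NaCl/DTT/glycerol buffer for 30 min at room temperature, then washed, crosslinked in 0.1% formaldehyde, proximity-ligated with BsaI/T4 ligase (1 h, 37 °C), PCR-amplified and sequenced on an Illumina NextSeq500. Binding signal is the read frequency of each hexamer for a given factor divided by its frequency in the tag-only sample.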

In experiment [2] the target is T2, ETV3L (Homo sapiens, UniProt Q6ZN32 1-361).
T2 sequence: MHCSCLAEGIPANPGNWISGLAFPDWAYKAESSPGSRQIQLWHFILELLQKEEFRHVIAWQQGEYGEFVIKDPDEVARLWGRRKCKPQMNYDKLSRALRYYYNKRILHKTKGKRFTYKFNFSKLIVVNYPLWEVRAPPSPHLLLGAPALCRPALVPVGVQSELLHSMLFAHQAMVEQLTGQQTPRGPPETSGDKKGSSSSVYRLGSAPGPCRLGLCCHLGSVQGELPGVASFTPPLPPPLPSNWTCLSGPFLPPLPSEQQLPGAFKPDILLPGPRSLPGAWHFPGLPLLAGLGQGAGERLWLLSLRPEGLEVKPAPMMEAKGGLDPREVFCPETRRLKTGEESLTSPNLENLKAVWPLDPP
The essentials: as §1

Experiment [3] deals with T3, ETS2 (Homo sapiens, UniProt P15036 1-469).
T3 sequence: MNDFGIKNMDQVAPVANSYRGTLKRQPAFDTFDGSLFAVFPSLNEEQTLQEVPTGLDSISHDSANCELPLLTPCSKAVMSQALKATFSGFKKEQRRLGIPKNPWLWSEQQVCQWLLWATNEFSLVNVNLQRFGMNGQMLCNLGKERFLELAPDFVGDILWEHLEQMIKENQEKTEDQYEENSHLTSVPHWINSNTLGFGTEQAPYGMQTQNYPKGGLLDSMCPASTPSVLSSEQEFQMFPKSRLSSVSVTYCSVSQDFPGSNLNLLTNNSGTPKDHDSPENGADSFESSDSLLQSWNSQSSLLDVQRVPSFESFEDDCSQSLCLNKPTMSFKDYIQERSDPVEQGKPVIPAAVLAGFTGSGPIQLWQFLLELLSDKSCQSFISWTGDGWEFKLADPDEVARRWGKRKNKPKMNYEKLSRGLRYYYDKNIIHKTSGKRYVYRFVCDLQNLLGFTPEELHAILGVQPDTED
Summed up:
as §1

Experiment [4] deals with T4, SPDEF (Homo sapiens, UniProt O95238 1-335).
T4 sequence: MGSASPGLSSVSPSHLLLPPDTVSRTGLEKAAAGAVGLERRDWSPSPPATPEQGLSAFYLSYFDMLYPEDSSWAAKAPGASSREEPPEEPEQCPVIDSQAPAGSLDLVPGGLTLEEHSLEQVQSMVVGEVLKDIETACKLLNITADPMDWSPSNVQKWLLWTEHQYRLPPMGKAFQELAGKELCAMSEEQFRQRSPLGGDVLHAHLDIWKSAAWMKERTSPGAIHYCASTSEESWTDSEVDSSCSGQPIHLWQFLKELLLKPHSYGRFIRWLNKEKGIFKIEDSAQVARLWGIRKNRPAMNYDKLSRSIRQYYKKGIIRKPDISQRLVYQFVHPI
Summed up: as §1

Experiment [5] has as its target T5, ETV7 (Homo sapiens, UniProt Q9Y603 1-341).
T5 sequence: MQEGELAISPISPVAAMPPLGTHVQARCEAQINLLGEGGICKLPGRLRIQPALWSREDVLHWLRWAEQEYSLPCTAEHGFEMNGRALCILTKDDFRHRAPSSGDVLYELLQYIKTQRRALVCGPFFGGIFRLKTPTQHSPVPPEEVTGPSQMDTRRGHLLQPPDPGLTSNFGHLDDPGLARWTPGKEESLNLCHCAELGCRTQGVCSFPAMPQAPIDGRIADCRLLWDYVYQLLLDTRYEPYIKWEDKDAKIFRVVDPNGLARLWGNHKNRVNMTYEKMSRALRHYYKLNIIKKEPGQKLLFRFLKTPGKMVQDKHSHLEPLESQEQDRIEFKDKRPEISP
The essentials: as §1

For experiment [6], the target named is T6, ELF5 (Homo sapiens, UniProt Q9UKW6-2 1-255).
T6 sequence: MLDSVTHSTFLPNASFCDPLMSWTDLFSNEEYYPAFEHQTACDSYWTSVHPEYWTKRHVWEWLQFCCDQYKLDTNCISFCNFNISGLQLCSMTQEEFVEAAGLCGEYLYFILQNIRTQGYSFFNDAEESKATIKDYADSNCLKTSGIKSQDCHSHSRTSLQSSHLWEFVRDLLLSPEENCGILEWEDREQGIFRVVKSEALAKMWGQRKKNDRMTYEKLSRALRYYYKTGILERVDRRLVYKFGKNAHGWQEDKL
The essentials:
as §1

For experiment [7], the target named is T7, ETV3 (Homo sapiens, UniProt P41162-2 1-143).
T7 sequence: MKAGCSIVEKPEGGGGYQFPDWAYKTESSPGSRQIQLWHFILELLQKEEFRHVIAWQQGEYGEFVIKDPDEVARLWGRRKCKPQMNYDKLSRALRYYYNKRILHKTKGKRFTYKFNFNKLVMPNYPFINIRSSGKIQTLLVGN
Summed up: as §1

Experiment [8] has as its target ETV6 (Homo sapiens, UniProt P41212 1-452). Summed up: as §1

ETV6, sequence (P41212 whole entry): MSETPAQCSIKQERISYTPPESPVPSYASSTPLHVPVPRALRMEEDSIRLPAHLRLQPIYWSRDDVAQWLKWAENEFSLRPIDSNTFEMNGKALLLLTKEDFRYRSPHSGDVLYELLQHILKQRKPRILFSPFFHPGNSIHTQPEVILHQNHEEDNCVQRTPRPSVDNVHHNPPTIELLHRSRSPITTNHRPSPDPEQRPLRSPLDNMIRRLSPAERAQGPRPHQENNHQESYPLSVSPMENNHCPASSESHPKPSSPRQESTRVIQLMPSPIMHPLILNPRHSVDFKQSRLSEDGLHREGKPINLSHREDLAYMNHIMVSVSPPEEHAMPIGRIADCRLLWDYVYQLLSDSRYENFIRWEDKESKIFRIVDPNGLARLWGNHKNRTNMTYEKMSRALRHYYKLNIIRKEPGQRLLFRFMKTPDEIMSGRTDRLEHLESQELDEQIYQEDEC

As to GCTATG, the binding signal was 1.26 fold enrichment (6-mer frequency, TF over GST control) in experiment [1]; 1.16 fold enrichment (6-mer frequency, TF over GST control) in experiment [2]; 1.26 fold enrichment (6-mer frequency, TF over GST control) in experiment [3]; 1.23 fold enrichment (6-mer frequency, TF over GST control) in experiment [4]; 1.3 fold enrichment (6-mer frequency, TF over GST control) in experiment [5]; 1.14 fold enrichment (6-mer frequency, TF over GST control) in experiment [6]. Also, the binding signal in experiment [7] was 1.23 fold enrichment (6-mer frequency, TF over GST control); in experiment [8], 1.1 fold enrichment (6-mer frequency, TF over GST control).
Take ACAAAC: the binding signal in experiment [1] was 1.11 fold enrichment (6-mer frequency, TF over GST control); in experiment [2] it was 1.08 fold enrichment (6-mer frequency, TF over GST control); in experiment [3], 1.22 fold enrichment (6-mer frequency, TF over GST control); in experiment [4], 1.15 fold enrichment (6-mer frequency, TF over GST control); in experiment [5], 1.11 fold enrichment (6-mer frequency, TF over GST control); in experiment [6], 1.12 fold enrichment (6-mer frequency, TF over GST control). For the same sequence, the binding signal is 1.09 fold enrichment (6-mer frequency, TF over GST control) in experiment [7] and 1.15 fold enrichment (6-mer frequency, TF over GST control) in experiment [8].
As for GAAGCA, the binding signal is 1.24 fold enrichment (6-mer frequency, TF over GST control) in experiment [1]; 1.18 fold enrichment (6-mer frequency, TF over GST control) in experiment [2]; 1.32 fold enrichment (6-mer frequency, TF over GST control) in experiment [3]; 1.33 fold enrichment (6-mer frequency, TF over GST control) in experiment [4]; 1.37 fold enrichment (6-mer frequency, TF over GST control) in experiment [5]; 1.4 fold enrichment (6-mer frequency, TF over GST control) in experiment [6]. The binding signal in experiment [7] was 1.36 fold enrichment (6-mer frequency, TF over GST control); in experiment [8] it was 1.43 fold enrichment (6-mer frequency, TF over GST control).
As for CCGCTA, the binding signal in experiment [1] was 1.38 fold enrichment (6-mer frequency, TF over GST control); in experiment [2] it was 1.27 fold enrichment (6-mer frequency, TF over GST control); in experiment [3], 1.32 fold enrichment (6-mer frequency, TF over GST control); in experiment [4], 1.38 fold enrichment (6-mer frequency, TF over GST control); in experiment [5], 1.36 fold enrichment (6-mer frequency, TF over GST control); in experiment [6], 1.41 fold enrichment (6-mer frequency, TF over GST control). Also, the binding signal in experiment [7] is 1.34 fold enrichment (6-mer frequency, TF over GST control); in experiment [8], 1.4 fold enrichment (6-mer frequency, TF over GST control).
For GCCGAC, the binding signal is 1.2 fold enrichment (6-mer frequency, TF over GST control) in experiment [1]; 1.29 fold enrichment (6-mer frequency, TF over GST control) in experiment [2]; 1.15 fold enrichment (6-mer frequency, TF over GST control) in experiment [3]; 1.12 fold enrichment (6-mer frequency, TF over GST control) in experiment [4]; 1.12 fold enrichment (6-mer frequency, TF over GST control) in experiment [5]; 1.07 fold enrichment (6-mer frequency, TF over GST control) in experiment [6]. The binding signal was 1.23 fold enrichment (6-mer frequency, TF over GST control) in experiment [7] and 1.08 fold enrichment (6-mer frequency, TF over GST control) in experiment [8].
Consider GCCCGC, for which the binding signal in experiment [1] was 1.11 fold enrichment (6-mer frequency, TF over GST control); in experiment [2], 1.09 fold enrichment (6-mer frequency, TF over GST control); in experiment [3], 1.02 fold enrichment (6-mer frequency, TF over GST control); in experiment [4] it was 1.04 fold enrichment (6-mer frequency, TF over GST control); in experiment [5] it was 1.13 fold enrichment (6-mer frequency, TF over GST control); in experiment [6], 1.1 fold enrichment (6-mer frequency, TF over GST control). In addition, the binding signal in experiment [7] was 1.16 fold enrichment (6-mer frequency, TF over GST control); in experiment [8], 1.07 fold enrichment (6-mer frequency, TF over GST control).
In the case of TGTAGC, the binding signal is 1.32 fold enrichment (6-mer frequency, TF over GST control) in experiment [1]; 1.13 fold enrichment (6-mer frequency, TF over GST control) in experiment [2]; 1.12 fold enrichment (6-mer frequency, TF over GST control) in experiment [3]; 1.2 fold enrichment (6-mer frequency, TF over GST control) in experiment [4]; 1.12 fold enrichment (6-mer frequency, TF over GST control) in experiment [5]; 1.14 fold enrichment (6-mer frequency, TF over GST control) in experiment [6]. Further, the binding signal in experiment [7] was 1.22 fold enrichment (6-mer frequency, TF over GST control); in experiment [8], 1.12 fold enrichment (6-mer frequency, TF over GST control).

The values above are taken from paper PMC7862700, “An all-to-all approach to the identification of sequence-specific readers for epigenetic DNA modifications on cytosine”.
